Results filed as inconclusive are left out. The source made the active and inactive calls. Calls follow the shape of the full dose curve.
assay: Primary qHTS to identify inhibitors of SARS-CoV-2 cell entry (AID 1645846); settings: SARS-CoV-2 pseudovirus cell entry assay, luminescence; activity change, negative = inhibition: at 57.1 µM (top of the series) unless noted; series mostly up to 57.1 µM; also: nearly all actives have a fitted effect of over 45% in size
How it was run: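 Entry measured by luciferase signal 48 h after adding SARS-CoV-2-S pseudotyped MLV particles to HEK293-ACE2 cells preincubated 1 h with compounds. Normalisation: bald particles and spike particles.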
Potency is read from the fitted curve at half-maximal effect.

| SMILES | Potency | activity change, negative = inhibition |
| --- | --- | --- |
| Oc1ccc(-c2ccc(-c3cc(Nc4cccc(CNC5CC5)c4)n[nH]3)cc2)c(O)c1 | 10 µM (active) |  |
| O=C(CCCCCCNC(=O)c1cnc(N(c2ccccc2)c2ccccc2)nc1)NO | inactive |  |
| O=C1c2c(O)cc(O)cc2OC(c2ccc(O)c(O)c2)C1O (stereo unspecified) |  | 4.53% |
| COc1cc(C(=O)N2CCC(N3CCN(C)CC3)CC2)ccc1Nc1ncc2c(n1)N(C)c1ccccc1C(=O)N2C | 31.6 µM (active) |  |
| CCc1ccc(OCc2ccccc2C(=O)Nc2ccc3nc(C)cc(N)c3c2)cc1 | 10 µM (active) |  |
| O=C(CCCCCCC(=O)Nc1cccnc1)NO | inactive |  |
| COc1cc2c(cc1-c1c(C)noc1C)ncc1[nH]c(=O)n([C@H](C)c3ccccn3)c12 |  | -29% |
| N[C@@]1(C(=O)O)CS(=O)(=O)[C@H]2[C@H](C(=O)O)[C@H]21 | inactive |  |
| CN1N=C(N)c2cn([C@@H]3O[C@H](COP(=O)(O)O)[C@@H](O)[C@@H]3O)c3ncnc1c23 |  | -94.7% |
| O=C(O)CCCCCC(=O)NN=C1CCCC1 |  | -16.8% |
| O=C(Nc1ccc(Oc2ccnc3[nH]ccc23)c(F)c1)c1cccn(-c2ccc(F)cc2)c1=O |  | -21.9% |
| O=C1NC(O)CCN1[C@@H]1O[C@H](CO)[C@H](O)[C@H]1O (stereo partly specified) |  | -26.7% |
| CC(C)C(C)C=CC(C)C1CCC2C3=CC=C4CC(O)CCC4(C)C3CCC21C (stereo unspecified) | inactive |  |
| Cc1cc(Cl)ccc1OCCCC(=O)NO |  | -10.4% |
| CCN(CC)CCNC(=O)c1ccc2nc(-c3ccccc3)c(-c3ccc(CN4CCC(n5c(=O)[nH]c6ccccc65)CC4)cc3)nc2c1 | 4.47 µM (active) |  |
| CC(C)c1cc(-c2n[nH]c(=O)n2-c2ccc3c(ccn3C)c2)c(O)cc1O |  | -96% |
| CC(C)C[C@H](NC(=O)CNC(=O)c1cc(Cl)ccc1Cl)B1OC(=O)CC(CC(=O)O)(C(=O)O)O1 (stereo partly specified) |  | -99.4% |
| Cc1ccc2nc(NC(=O)CSc3nc4c(c(=O)n3-c3ccccc3)SCC4)sc2c1 |  | -16.9% |
| COc1cc(Nc2ncc(F)c(Nc3ccc4c(n3)N(COP(=O)(O)O)C(=O)C(C)(C)O4)n2)cc(OC)c1OC | inactive |  |
| COc1cc(F)c(F)c(Nc2ccc(I)cc2F)c1NS(=O)(=O)C1(C[C@H](O)CO)CC1 | 25.1 µM (active) |  |
| CCc1ccc(C(=O)Nc2cc(CN3CCN(C)CC3)cc(C(F)(F)F)c2)cc1C#Cc1cnc2ccnn2c1 | 22.4 µM (active) |  |
| C[C@H](CCC(=O)O)[C@H]1CC[C@H]2[C@H]3[C@@H](CC[C@]12C)[C@@]1(C)CC[C@@H](O)C[C@H]1C[C@@H]3O |  | 0.336% |
| CC(C)C[C@H](CC(=O)O)C(=O)N[C@@H](Cc1c[nH]c2ccccc12)C(=O)N[C@@H](C)c1ccccc1 |  | -6.02% |

assay: VSVG counterscreen qHTS to identify inhibitors of SARS-CoV-2 cell entry (AID 1645847); settings: VSV-G pseudotyped particle entry, luciferase; series mostly up to 57.2 µM; also: nearly all actives have a fitted effect of over 65% in size
How it was run: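 Luminescence read after 48 h infection at 37 C with VSV-G-pseudotyped MLV particles, following 1 h compound exposure of Expi293F cells stably expressing human ACE2; scaled between bald particle and VSV-G particle wells.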

| SMILES | Potency |
| --- | --- |
| COc1ccc(Nc2cc(-c3cnc(N)nc3)nc(N3CCOCC3)n2)cn1 | 1.08 µM (active) |
| Cc1ccc2nc(NCCN)c3ncc(C)n3c2c1 | 13.6 µM (active) |
| O=C1NC(=O)C(c2cnc3ccccn23)=C1c1cn2c3c(cccc13)CN(C(=O)N1CCOCC1)CC2 | 0.215 µM (active) |
